{"source": "patent US20130210151", "about": "“ENDONUCLEASE FOR GENOME EDITING” (University of Western Ontario, published 2013)", "data": [{"molecular_target": "TevN201-ZFE-6xHis (I-TevI 1-201 fused to ryA zinc finger) (synthetic (bacteriophage T4 I-TevI …))", "test": "cleavage_in_vitro; 10 mM MgCl2, 100 mM NaCl, pH 8.0, 37 C", "details": "tags: C-terminal 6xHis; dsDNA, one strand shown", "description": "Single time-point cleavage assays to determine the EC_{0.5max} of N201 Tev-ZFE were performed in buffer containing 20 mM Tris-HCl pH 8.0, 100 mM NaCl, 10 mM MgCl₂, 5% glycerol, 1 mM DTI and 10 nM pTZHS1.33. Reactions were incubated for 3 minutes at 37° C., stopped with 5 μl stop solution (100 mM EDTA, 40% glycerol, and bromophenol blue), and electrophoresed on a 1% agarose gel prior to staining with ethiduium bromide and analysis on an AlphaImager™3400 (Alpha Innotech). The EC_{0.5max} was determined by fitting the data to the equation\nCleavage assays were performed with wild type and mutant substrates and increasing concentrations of TevN201-ZFE to determine the amount of protein required for half-maximal cleavage (EC_{0.5max}). […] The greater substrate discrimination observed in the genetic assay likely reflects lower in vivo protein concentrations than those used for in vitro cleavage assays. […] Although the BmoN221-ZFE substrate specificity was not tested extensively, it was shown that the chimeric endonuclease cleaved the Bmo-ryA substrate plasmid, but not the target-less control plasmid.", "values": [{"sequence": "CTAGACAACACTCAGTAGATGTTTTCTTGGGTCTACCGTCCCACGCCGCATG", "binding signal": "~4.7 fold higher EC0.5max vs TZ1.33"}, {"sequence": "CTAGAAAACACTCAGTAGATGTTTTCTTGGGTCTACCGTCCCACGCCGCATG", "binding signal": "~60 fold higher EC0.5max vs TZ1.33"}]}]}
